Assay results: PubChem BioAssay (EPA / NIEHS)
Where “and” joins values, the source holds several entries; their conditions need not be identical. Equal entries are not always repeated. More than one record can exist for a structure, and the calls need not agree. Calls of active or inactive are those of the source. How the source made its calls: active means hit-call score of the fitted dose curve at least 0.9, where 1 is the maximum; inactive means score below 0.9.

read-out: Collagen III, COL3A1 (gene 1281); experiment: BSK_MyoF_CollagenIII: BioMAP Diversity Plus: MyoF Assay for Collagen III Biomarker Activity (AID 2284239); conditions: primary human lung fibroblasts
Protocol: BSK_MyoF is a cell-based, multiplexed-readout assay that uses lung fibroblasts, […], with measurements taken at 24 hours after chemical dosing in a microplate: 96-well plate.BSK_MyoF_CollagenIII is an assay component measured in the BSK_MyoF assay. It measures Collagen III antibody related to regulation of gene expression using ELISA technology.Data from the assay component BSK_MyoF_CollagenIII was analyzed at the endpoint, BSK_MyoF_CollagenIII, in the positive analysis fitting direction relative to DMSO as the negative control and baseline of activity. Using a type of binding reporter, gain or loss-of-signal activity can be used to understand protein changes. To generalize the intended target to other relatable targets, this assay endpoint is annotated to the 'cell adhesion molecules' intended target family, where the subfamily is 'collagen'.
The levels of cell surface (or secreted, indicated by the prefix "s") biomarker endpoints were measured by ELISA. Overt cytotoxicity to cells in confluent adherent cultures (all systems other than the BT system) was assessed by measuring total protein levels using sulforhodamine B (SRB) staining in parallel cultures at the time of biomarker measurements, indicated as SRB endpoints. For proliferation assays for adherent cell types, individual cell types are cultured at sub-confluence and relative cell numbers quantified by SRB staining at time points optimized for each system (48 h: 3C and CASM3C systems; 72 h: BT and HDF3CGF systems; 96 h: SAg system). SRB was performed by staining cells with 0.1% SRB after fixation with 10% TCA and reading wells at 560 nm.Viability and proliferation of PBMC (T cells) was quantified by Alamar Blue reduction for the SAg and BT systems. For PBMC viability (referred to as PBMC Cytotoxicity within the assay endpoint names), cells were plated (75,000/well in a 96-well plate) and then chemical samples added for 1 h before addition of activators, SEB and TSST-1 (20 ng/mL final concentration each). Cells were incubated for 90 h. Then, Alamar Blue (20 uL/well) (Invitrogen, Cat DAL1100) was added for 6 h, and the plates were read with a fluorescence microplate reader at 546/580 nm (excitation/emission). For PBMC proliferation, cells were plated and activated as above but incubated for only 16 h prior to addition of Alamar Blue. Plates were read after 6 h.

| SMILES | outcome | AC50 |
| --- | --- | --- |
| CCc1cc(C)cc(CC)c1-c1c(OC(=O)C(C)(C)C)n2n(c1=O)CCOCC2 | inactive | – |
| CCC(C)c1cc([N+](=O)[O-])cc([N+](=O)[O-])c1OC(=O)C=C(C)C (stereo unspecified) | – | 5.36 µM (active) |
| O=C(O)CCCc1ccc(N(CCCl)CCCl)cc1 | inactive | 20 µM (active) |
| CCCOC(=O)c1ccccc1C(=O)OCCC | inactive | – |
| O=c1[nH]c(Cl)c(Cl)cc1Cl | inactive | – |
| c1ccc(Nc2ccc3ccccc3c2)cc1 | – | 20 µM (active) |
| Nc1ccc(-c2ccc(N)c(N)c2)cc1N | inactive | – |
| CC(C)COP(=O)(OCC(C)C)OCC(C)C | inactive | – |
| CC(C)CCCCCCCOP(=O)(Oc1ccccc1)Oc1ccccc1 | – | 8.98 µM (active) |
| O=C1C=CC(=O)C=C1 | – | 32.2 µM (active) and 20 µM (active) |
| C=CCN(CC=C)C(=O)C(Cl)Cl | inactive | – |
| O=S(=O)(c1ccccc1)c1ccccc1 | inactive | – |
| O=[N+]([O-])C=Cc1ccccc1 | – | 13.8 µM (active) |
| COCC(=O)N(c1c(C)cccc1C)N1CCOC1=O | inactive | – |
| CNC(=O)Oc1cc(C)c(SC)c(C)c1 | inactive | – |
| O=P1(NCCCl)OCCCN1CCCl (stereo unspecified) | inactive | – |
| C=CC(=O)OCC(CC)CCCC (stereo unspecified) | inactive | – |
| COC(C)(C)CCC[C@H](C)C/C=C/C(C)=C/C(=O)OC(C)C | inactive | – |
| CC1(C)[C@H](C(=O)O[C@H](C#N)c2cccc(Oc3ccccc3)c2)[C@@H]1C=C(Br)Br | inactive | – |
| CC(C)(C)C(=O)CCl | inactive | – |
| CC(=O)/C=C/c1ccccc1 | inactive | – |
| CC(C)(C)C(O)C(Oc1ccc(-c2ccccc2)cc1)n1cncn1 (stereo unspecified) | – | 30.5 µM (active) |
| Cc1ccc(OP(=O)(Oc2ccc(C)cc2)Oc2ccc(C)cc2)cc1 (tested in a mixture with another compound) | inactive | – |
| CC(C)(c1cc(Cl)c(O)c(Cl)c1)c1cc(Cl)c(O)c(Cl)c1 | – | 9.8 µM (active) |
| CCCCCCCCCCCC#N | – | 29.6 µM (active) |
| Oc1cc(Cl)ccc1Cl | inactive | – |
| O=c1c2ccccc2c(=O)c2c1cc(Cl)c1[nH]c3c([nH]c12)c(Cl)cc1c(=O)c2ccccc2c(=O)c13 | inactive | – |
| CC(C)CCCCCCCOC(=O)c1ccccc1C(=O)OCCCCCCCC(C)C | inactive | – |
| O=C1C(Cl)=C(Cl)C(=O)C(Cl)=C1Cl | – | 14.4 µM (active) |
| Clc1ccc(-c2ccccc2)cc1 | inactive | – |
